Test results as given in PubChem BioAssay AID2284145 (EPA ToxCast).
Activity calls are given as the source filed them. How the source made its calls: active means hit-call score of the fitted dose curve at least 0.9, where 1 is the maximum; inactive means score below 0.9.

Each compound was assayed against human Adrenoceptor beta1 Antagonism, ADRB1 (gene 153) (UniProt P08588) (assay: ERF_TW_GPCR_hADRB1: Eurofins (ERF) G Protein-Coupled Receptor (GPCR) Radioligand Binding LeadHunter Assay for human Adrenoceptor beta1 Antagonism).
Description: ERF_TW_GPCR_hADRB1 is a biochemical, single-readout assay that uses extracted gene-proteins in a cell-free assay. Measurements were taken 2 hour after chemical dosing in a 96-well plate. See beta1 Human Adrenoceptor GPCR Binding (Antagonist Radioligand) Assay, Panlabs.ERF_TW_GPCR_hADRB1 is an assay component calculated from the ERF_TW_GPCR_hADRB1 assay. It is designed to measure radioligand binding using a type of binding reporter as detected by scintillation counting with radiometry technology.Data from the assay component ERF_TW_GPCR_hADRB1 was analyzed at the assay endpoint, ERF_TW_GPCR_hADRB1, in the positive analysis fitting direction relative to DMSO as the negative control and baseline of activity. Using a type of binding reporter, loss-of-signal activity can be used to understand changes in radioligand binding as they relate to gene ADRB1. To generalize the intended target to other relatable targets, this assay endpoint is annotated to the gpcr intended target family, where the subfamily is adrenoceptor.
Human recombinant adrenergic beta1 receptors expressed in HEK 293 cells are used in modified Tris-HCl buffer pH 7.4. A 25 ug aliquot is incubated with 0.03 nM [125I]Cyanopindolol for 120 minutes at 25C. […] Receptors are filtered and washed, the filters are then counted to determine [125I]Cyanopindolol specifically bound. […]

human Adrenoceptor beta1 Antagonism, ADRB1 (gene 153), sequence (P08588 whole entry, looked up): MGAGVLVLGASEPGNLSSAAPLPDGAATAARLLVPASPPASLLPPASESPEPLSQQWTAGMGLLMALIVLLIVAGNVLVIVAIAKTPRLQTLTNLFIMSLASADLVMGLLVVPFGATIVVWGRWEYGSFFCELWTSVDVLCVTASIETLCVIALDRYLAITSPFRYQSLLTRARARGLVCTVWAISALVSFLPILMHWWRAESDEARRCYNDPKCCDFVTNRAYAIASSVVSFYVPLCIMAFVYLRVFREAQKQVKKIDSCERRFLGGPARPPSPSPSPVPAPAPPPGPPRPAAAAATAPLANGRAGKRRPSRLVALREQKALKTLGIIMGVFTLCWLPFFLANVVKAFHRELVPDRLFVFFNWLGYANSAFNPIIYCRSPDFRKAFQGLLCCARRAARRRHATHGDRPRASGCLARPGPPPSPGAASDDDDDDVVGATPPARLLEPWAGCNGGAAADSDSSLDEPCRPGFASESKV

Compound	AC50
O=C(/C=C/c1ccc(O)cc1)CC(=O)/C=C/c1ccc(O)cc1	1130 nM (active)
